# Tests used:
# Test in all cases: DAPPL (digital affinity profiling via proximity ligation, sequencing); 10 mM Tris-HCl pH 7.5, 50 mM NaCl, 1 mM DTT, 4% glycerol, room temperature, 30 min; GST-TFs on glutathione beads, 16-mer random dsDNA library, 0.1% formaldehyde crosslink after washing; high values mean tight binding
# Conditions in all cases: protein: recombinant; tags: N-terminal GST; dsDNA, one strand shown
# [1] = molecular target: T1, ELK1 (Homo sapiens, UniProt P19419 1-428)
# T1 sequence: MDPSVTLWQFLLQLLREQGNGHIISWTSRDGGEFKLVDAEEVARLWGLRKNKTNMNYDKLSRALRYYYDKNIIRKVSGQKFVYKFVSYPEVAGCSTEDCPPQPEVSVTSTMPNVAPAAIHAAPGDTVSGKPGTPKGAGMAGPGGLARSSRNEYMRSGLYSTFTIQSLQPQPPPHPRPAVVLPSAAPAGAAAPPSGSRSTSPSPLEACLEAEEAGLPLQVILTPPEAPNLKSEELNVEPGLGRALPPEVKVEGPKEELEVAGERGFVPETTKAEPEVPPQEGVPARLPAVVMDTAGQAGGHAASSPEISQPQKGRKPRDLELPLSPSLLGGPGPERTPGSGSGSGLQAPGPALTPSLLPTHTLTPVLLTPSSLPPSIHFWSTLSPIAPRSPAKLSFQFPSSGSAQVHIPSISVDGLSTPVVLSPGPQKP
# In short: (§1)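 Human transcription factors fused to GST were expressed in yeast, captured on glutathione beads, given DNA barcodes and pooled with a GST-only negative control. Pools were incubated with 200 nmole of a 16-mer random double-stranded DNA library in Tris/NaCl/DTT/glycerol buffer at room temperature for 30 min. They were then washed, crosslinked with 0.1% formaldehyde, proximity-ligated (BsaI/T4 ligase, 1 h, 37 °C), PCR-amplified and sequenced on an Illumina NextSeq500. Binding signal is each 6-mer's read frequency for a factor divided by its frequency for the GST control.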
# [2] = molecular target: T2, GABPA (Homo sapiens, UniProt Q06546 1-454)
# T2 sequence: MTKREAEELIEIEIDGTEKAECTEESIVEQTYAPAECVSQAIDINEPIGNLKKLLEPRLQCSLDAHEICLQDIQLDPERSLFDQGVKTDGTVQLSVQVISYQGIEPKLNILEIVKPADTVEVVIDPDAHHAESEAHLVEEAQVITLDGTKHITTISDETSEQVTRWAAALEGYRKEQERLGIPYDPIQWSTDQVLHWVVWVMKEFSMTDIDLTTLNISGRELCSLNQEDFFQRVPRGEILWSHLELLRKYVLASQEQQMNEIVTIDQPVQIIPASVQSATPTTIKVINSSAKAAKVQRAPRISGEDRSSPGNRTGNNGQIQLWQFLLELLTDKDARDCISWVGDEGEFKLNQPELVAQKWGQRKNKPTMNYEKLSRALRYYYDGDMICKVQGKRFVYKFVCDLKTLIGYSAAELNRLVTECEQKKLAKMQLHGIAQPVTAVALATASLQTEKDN
# In short: as §1
# [3] = molecular target: T3, ERG (Homo sapiens, UniProt P11308 1-479)
# T3 sequence: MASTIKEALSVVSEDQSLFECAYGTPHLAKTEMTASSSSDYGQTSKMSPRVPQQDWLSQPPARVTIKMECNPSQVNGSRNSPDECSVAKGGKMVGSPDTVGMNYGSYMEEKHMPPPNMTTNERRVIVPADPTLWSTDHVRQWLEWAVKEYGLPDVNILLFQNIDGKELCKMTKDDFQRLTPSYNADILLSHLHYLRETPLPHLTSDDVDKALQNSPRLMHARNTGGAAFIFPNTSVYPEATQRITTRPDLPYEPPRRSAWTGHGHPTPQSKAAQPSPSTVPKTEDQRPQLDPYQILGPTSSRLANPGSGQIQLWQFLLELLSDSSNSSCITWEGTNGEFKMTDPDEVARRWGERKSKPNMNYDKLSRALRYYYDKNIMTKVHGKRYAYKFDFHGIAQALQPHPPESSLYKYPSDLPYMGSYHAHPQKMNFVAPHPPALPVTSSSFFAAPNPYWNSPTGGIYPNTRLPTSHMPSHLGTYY
# In short: as §1
# [4] = molecular target: ELF1 (Homo sapiens, UniProt P32519 1-619)
# In short: as §1
# [5] = molecular target: T4, EHF (Homo sapiens, UniProt Q9NZC4 1-300)
# T4 sequence: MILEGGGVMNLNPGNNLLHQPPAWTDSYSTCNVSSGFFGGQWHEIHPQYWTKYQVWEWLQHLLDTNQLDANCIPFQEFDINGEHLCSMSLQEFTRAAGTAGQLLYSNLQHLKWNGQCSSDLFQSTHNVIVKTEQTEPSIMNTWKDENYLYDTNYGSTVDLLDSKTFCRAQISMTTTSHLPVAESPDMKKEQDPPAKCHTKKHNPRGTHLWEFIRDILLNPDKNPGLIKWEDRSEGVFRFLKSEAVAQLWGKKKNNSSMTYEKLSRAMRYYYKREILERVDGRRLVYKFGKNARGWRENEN
# In short: as §1
# [6] = molecular target: T5, ELK3 (Homo sapiens, UniProt P41970 1-407)
# T5 sequence: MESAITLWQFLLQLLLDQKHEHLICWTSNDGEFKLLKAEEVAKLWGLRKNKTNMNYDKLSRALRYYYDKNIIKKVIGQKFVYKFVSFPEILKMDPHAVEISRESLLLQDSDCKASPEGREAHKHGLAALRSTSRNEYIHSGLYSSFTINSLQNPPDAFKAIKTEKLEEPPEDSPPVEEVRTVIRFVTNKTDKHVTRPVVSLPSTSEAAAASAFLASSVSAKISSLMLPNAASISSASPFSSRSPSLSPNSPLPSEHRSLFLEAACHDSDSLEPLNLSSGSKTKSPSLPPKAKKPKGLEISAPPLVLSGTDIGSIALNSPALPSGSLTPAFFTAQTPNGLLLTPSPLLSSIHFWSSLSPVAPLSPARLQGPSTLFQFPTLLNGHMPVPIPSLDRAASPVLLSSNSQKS
# In short: as §1
# [7] = molecular target: T6, FEV (Homo sapiens, UniProt Q99581 1-238)
# T6 sequence: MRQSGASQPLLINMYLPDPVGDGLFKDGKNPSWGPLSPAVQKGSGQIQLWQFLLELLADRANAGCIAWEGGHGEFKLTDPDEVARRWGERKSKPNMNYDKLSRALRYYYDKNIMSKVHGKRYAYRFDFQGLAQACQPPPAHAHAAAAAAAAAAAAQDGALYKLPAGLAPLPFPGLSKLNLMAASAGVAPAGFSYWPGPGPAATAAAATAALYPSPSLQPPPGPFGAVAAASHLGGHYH
# In short: as §1
# [8] = molecular target: ETV5 (Homo sapiens, UniProt P41161 1-510)
# In short: as §1
# [9] = molecular target: ELF4 (Homo sapiens, UniProt Q99607 1-663)
# In short: as §1
# [10] = molecular target: T7, ELK4 (Homo sapiens, UniProt P28324-2 1-405)
# T7 sequence: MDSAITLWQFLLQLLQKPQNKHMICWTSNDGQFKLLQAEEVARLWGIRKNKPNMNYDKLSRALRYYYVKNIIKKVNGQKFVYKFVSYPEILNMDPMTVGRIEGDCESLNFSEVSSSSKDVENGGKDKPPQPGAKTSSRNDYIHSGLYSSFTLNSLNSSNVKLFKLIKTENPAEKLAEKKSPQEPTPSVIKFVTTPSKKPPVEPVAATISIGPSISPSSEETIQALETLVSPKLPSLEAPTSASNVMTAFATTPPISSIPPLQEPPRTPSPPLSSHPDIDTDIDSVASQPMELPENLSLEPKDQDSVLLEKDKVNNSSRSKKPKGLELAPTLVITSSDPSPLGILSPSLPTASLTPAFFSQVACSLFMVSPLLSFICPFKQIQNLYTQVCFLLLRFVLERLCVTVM
# In short: as §1
# [11] = molecular target: ETV1 (Homo sapiens, UniProt P50549 1-477)
# In short: as §1
# [12] = molecular target: T8, ERF (Homo sapiens, UniProt P50548 1-548)
# T8 sequence: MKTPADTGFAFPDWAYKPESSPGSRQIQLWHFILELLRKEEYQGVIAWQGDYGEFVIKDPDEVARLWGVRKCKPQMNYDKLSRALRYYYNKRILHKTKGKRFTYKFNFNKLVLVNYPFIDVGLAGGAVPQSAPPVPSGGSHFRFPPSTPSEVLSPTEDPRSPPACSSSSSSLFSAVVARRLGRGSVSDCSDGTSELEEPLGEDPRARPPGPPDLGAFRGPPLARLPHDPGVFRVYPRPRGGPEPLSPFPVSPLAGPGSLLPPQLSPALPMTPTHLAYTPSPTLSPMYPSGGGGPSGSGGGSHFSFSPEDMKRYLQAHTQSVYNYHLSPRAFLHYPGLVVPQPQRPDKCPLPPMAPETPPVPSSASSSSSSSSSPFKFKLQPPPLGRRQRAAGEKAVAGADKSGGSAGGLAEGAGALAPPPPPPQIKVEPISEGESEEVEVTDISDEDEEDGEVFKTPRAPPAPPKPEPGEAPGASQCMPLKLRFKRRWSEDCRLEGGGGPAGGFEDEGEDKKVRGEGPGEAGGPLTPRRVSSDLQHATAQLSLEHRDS
# In short: as §1
# [13] = molecular target: T9, ETV3L (Homo sapiens, UniProt Q6ZN32 1-361)
# T9 sequence: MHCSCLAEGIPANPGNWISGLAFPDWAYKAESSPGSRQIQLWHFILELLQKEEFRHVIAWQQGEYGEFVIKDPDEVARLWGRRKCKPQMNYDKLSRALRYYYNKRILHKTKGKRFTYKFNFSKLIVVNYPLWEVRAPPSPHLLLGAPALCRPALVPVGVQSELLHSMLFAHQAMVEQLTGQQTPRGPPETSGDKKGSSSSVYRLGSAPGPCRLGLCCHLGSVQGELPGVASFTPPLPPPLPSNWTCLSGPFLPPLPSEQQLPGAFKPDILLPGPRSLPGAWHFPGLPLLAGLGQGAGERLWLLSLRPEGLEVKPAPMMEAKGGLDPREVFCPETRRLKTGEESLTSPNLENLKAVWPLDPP
# In short: as §1
# [14] = molecular target: T10, ETS2 (Homo sapiens, UniProt P15036 1-469)
# T10 sequence: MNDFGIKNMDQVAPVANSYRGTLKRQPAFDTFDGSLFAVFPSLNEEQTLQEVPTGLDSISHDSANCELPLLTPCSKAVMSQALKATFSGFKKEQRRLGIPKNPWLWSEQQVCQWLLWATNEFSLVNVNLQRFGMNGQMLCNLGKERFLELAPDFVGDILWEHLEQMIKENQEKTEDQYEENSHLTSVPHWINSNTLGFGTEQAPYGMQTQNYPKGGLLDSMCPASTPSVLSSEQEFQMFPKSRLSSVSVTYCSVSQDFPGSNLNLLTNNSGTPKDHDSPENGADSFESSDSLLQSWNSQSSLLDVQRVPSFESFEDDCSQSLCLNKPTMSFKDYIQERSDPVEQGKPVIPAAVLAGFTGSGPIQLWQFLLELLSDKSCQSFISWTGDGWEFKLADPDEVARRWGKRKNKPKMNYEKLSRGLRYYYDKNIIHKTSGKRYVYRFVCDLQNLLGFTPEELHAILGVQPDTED
# In short: as §1
# [15] = molecular target: T11, SPDEF (Homo sapiens, UniProt O95238 1-335)
# T11 sequence: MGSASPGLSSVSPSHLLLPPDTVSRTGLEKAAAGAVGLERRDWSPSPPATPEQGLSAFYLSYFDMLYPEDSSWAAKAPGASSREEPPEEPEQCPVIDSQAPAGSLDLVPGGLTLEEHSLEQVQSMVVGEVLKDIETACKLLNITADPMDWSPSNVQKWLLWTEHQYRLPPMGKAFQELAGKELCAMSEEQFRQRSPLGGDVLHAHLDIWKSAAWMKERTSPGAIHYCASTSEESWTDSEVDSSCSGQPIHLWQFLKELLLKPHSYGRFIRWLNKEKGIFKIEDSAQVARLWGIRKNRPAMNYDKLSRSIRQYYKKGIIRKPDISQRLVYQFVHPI
# In short: as §1
# [16] = molecular target: T12, ETV7 (Homo sapiens, UniProt Q9Y603 1-341)
# T12 sequence: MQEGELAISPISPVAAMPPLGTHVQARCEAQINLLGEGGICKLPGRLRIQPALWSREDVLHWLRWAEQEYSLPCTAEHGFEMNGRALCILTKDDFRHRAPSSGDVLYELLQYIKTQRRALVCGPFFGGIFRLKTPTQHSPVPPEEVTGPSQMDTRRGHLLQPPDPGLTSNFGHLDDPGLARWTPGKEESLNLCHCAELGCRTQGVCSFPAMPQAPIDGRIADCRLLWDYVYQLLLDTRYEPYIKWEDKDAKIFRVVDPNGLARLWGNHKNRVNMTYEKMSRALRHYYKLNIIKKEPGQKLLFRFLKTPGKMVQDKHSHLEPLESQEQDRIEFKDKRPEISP
# In short: as §1
# [17] = molecular target: T13, ETV3 (Homo sapiens, UniProt P41162-2 1-143)
# T13 sequence: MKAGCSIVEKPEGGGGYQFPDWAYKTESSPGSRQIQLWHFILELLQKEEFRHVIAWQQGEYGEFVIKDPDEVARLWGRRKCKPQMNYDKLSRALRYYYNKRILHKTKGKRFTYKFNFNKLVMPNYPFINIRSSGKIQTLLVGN
# In short: as §1
# [18] = molecular target: ETV6 (Homo sapiens, UniProt P41212 1-452)
# In short: as §1
# Sequence of ETV6 (P41212 whole entry): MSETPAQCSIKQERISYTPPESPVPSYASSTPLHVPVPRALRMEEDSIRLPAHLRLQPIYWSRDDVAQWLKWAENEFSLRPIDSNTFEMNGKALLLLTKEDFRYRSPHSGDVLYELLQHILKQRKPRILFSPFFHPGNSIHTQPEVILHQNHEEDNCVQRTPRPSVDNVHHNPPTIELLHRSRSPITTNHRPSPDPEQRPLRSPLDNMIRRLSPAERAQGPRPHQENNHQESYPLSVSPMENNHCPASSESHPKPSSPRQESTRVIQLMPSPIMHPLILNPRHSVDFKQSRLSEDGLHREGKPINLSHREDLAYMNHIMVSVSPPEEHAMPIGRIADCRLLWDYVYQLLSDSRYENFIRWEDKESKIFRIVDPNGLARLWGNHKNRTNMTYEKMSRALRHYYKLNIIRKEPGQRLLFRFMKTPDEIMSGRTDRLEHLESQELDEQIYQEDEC
# Sequence of ELF4 (Q99607 whole entry): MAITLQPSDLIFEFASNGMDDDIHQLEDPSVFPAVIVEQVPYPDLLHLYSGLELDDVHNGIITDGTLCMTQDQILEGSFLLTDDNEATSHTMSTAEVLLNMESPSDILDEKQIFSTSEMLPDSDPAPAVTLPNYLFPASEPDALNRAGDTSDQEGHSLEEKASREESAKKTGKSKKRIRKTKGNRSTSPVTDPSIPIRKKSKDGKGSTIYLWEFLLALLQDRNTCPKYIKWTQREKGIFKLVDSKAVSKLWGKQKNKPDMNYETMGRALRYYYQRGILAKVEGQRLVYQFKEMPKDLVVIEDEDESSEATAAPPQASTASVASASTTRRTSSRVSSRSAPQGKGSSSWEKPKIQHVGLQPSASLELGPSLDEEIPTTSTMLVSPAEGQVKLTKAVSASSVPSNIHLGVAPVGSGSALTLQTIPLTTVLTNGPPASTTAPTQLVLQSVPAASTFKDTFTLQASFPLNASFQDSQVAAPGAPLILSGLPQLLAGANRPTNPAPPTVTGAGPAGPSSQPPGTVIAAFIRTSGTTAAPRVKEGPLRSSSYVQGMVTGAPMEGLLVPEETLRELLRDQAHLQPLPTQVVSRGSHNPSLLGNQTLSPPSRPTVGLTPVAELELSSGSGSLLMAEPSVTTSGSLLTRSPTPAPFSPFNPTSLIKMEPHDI
# Sequence of ETV5 (P41161 whole entry): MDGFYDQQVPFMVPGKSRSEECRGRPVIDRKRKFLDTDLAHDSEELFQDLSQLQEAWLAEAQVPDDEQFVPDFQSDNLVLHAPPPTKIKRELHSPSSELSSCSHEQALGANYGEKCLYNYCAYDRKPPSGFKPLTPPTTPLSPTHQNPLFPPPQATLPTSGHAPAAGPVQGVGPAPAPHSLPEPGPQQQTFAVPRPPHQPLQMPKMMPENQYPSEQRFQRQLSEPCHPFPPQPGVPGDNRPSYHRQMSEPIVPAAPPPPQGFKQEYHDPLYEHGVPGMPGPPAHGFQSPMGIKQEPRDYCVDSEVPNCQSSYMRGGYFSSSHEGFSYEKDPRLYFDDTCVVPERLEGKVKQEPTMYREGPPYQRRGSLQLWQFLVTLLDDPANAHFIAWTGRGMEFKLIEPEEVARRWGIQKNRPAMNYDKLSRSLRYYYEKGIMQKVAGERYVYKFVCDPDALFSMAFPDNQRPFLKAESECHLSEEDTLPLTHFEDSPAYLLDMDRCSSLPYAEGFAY
# Sequence of ETV1 (P50549 whole entry): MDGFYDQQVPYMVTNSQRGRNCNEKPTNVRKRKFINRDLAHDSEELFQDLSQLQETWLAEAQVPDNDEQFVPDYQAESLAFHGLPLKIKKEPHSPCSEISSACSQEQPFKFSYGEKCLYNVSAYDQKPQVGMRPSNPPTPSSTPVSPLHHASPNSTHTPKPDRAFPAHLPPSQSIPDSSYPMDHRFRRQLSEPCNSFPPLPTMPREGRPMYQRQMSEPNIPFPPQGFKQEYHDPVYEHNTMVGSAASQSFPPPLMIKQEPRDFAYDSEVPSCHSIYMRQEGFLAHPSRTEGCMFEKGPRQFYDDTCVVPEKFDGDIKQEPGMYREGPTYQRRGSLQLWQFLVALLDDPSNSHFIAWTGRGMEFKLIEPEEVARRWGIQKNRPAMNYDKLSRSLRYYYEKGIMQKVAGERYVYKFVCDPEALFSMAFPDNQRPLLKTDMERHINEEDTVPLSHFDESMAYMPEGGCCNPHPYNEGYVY
# Sequence of ELF1 (P32519 whole entry): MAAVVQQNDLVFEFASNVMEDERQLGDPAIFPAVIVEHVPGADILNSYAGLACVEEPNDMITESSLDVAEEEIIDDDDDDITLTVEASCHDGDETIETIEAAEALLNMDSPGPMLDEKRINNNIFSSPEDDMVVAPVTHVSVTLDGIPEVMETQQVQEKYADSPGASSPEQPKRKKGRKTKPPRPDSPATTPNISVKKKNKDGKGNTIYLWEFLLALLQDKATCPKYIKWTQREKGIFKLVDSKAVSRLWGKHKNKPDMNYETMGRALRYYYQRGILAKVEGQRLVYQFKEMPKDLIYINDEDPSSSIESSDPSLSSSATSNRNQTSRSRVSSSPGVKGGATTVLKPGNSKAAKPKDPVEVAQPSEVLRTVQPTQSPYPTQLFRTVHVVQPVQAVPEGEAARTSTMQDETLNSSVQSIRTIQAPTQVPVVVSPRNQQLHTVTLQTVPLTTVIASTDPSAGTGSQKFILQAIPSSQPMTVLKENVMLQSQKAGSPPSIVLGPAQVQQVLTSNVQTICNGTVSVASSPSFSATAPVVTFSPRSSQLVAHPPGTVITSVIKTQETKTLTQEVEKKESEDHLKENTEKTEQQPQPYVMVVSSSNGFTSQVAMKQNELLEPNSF
sequence,measurement,setting,value
AGCACA,binding signal,[1],"1.01 fold enrichment (6-mer frequency, TF over GST control)"
same,binding signal,[2],"1.08 fold enrichment (6-mer frequency, TF over GST control)"
same,binding signal,[3],"1.03 fold enrichment (6-mer frequency, TF over GST control)"
same,binding signal,[4],"1.06 fold enrichment (6-mer frequency, TF over GST control)"
same,binding signal,[5],"1.04 fold enrichment (6-mer frequency, TF over GST control)"
same,binding signal,[6],"1.06 fold enrichment (6-mer frequency, TF over GST control)"
same,binding signal,[7],"1.12 fold enrichment (6-mer frequency, TF over GST control)"
same,binding signal,[8],"1.07 fold enrichment (6-mer frequency, TF over GST control)"
same,binding signal,[9],"1.08 fold enrichment (6-mer frequency, TF over GST control)"
same,binding signal,[10],"1.02 fold enrichment (6-mer frequency, TF over GST control)"
same,binding signal,[11],"1.02 fold enrichment (6-mer frequency, TF over GST control)"
same,binding signal,[12],"1.13 fold enrichment (6-mer frequency, TF over GST control)"
same,binding signal,[13],"1.14 fold enrichment (6-mer frequency, TF over GST control)"
same,binding signal,[14],"1.02 fold enrichment (6-mer frequency, TF over GST control)"
same,binding signal,[15],"1.07 fold enrichment (6-mer frequency, TF over GST control)"
same,binding signal,[16],"1.01 fold enrichment (6-mer frequency, TF over GST control)"
same,binding signal,[17],"1.05 fold enrichment (6-mer frequency, TF over GST control)"
same,binding signal,[18],"1.11 fold enrichment (6-mer frequency, TF over GST control)"

# Source: PMC7862700, “An all-to-all approach to the identification of sequence-specific readers for epigenetic DNA modifications on cytosine”
